Residual activity data for 7 molecules are collected here from ChEMBL document CHEMBL2218924, “A broad activity screen in support of a chemogenomic map for kinase signalling research and drug discovery” (Biochem J, 2013).

Experiment [1] addresses T1, cGMP-dependent protein kinase 1 (Homo sapiens) (UniProt Q13976).
T1 sequence (whole entry): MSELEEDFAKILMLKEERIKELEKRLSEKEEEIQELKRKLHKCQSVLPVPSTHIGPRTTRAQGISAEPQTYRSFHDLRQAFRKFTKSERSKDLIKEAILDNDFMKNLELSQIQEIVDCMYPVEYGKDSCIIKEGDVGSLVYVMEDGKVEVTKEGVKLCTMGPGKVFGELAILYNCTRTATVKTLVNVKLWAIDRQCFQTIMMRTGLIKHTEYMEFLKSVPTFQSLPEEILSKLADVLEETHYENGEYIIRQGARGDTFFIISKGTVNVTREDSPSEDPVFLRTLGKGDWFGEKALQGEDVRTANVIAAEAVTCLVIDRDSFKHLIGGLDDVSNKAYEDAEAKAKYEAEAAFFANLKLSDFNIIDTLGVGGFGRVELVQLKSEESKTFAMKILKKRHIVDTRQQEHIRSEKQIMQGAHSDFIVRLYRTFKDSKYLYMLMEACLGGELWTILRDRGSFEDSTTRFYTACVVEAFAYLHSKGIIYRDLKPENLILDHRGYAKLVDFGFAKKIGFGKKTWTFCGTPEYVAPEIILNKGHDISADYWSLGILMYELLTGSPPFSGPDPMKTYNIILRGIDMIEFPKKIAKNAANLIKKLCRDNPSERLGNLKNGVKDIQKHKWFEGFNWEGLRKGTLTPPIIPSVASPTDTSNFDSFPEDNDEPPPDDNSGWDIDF
Conditions: at 1 µM.

Experiment [2] deals with T1, cGMP-dependent protein kinase 1 (Homo sapiens). As to conditions: at 10 µM.
The target is the same in experiment [3]. As to conditions: at 1 µM. This is another data set of the same source.
For experiment [4] the target is unchanged. Conditions: at 10 µM. This is another data set of the same source.
In experiment [5] the target is T2, MAP kinase-activated protein kinase 5 (Homo sapiens) (UniProt Q8IW41).
T2 sequence (whole entry): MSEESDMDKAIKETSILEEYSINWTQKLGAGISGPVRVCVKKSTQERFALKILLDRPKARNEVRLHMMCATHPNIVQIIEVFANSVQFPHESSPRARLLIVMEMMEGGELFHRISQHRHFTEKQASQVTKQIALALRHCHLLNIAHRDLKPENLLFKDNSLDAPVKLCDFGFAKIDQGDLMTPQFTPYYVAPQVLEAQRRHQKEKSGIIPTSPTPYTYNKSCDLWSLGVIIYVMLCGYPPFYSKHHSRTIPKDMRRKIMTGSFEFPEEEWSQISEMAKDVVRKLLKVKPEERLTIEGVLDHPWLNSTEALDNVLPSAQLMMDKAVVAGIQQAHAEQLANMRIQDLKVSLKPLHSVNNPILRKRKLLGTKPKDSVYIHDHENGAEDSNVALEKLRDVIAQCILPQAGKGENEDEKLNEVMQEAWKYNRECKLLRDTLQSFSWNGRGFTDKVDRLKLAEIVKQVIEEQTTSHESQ
Conditions: at 1 µM.

Experiment [6] deals with T2, MAP kinase-activated protein kinase 5 (Homo sapiens). Conditions: at 10 µM.
The target of experiment [7] is Serine/threonine-protein kinase N2 (Homo sapiens) (UniProt Q16513). Conditions: at 1 µM.
Sequence of Serine/threonine-protein kinase N2 (Homo sapiens) (Q16513 whole entry, looked up): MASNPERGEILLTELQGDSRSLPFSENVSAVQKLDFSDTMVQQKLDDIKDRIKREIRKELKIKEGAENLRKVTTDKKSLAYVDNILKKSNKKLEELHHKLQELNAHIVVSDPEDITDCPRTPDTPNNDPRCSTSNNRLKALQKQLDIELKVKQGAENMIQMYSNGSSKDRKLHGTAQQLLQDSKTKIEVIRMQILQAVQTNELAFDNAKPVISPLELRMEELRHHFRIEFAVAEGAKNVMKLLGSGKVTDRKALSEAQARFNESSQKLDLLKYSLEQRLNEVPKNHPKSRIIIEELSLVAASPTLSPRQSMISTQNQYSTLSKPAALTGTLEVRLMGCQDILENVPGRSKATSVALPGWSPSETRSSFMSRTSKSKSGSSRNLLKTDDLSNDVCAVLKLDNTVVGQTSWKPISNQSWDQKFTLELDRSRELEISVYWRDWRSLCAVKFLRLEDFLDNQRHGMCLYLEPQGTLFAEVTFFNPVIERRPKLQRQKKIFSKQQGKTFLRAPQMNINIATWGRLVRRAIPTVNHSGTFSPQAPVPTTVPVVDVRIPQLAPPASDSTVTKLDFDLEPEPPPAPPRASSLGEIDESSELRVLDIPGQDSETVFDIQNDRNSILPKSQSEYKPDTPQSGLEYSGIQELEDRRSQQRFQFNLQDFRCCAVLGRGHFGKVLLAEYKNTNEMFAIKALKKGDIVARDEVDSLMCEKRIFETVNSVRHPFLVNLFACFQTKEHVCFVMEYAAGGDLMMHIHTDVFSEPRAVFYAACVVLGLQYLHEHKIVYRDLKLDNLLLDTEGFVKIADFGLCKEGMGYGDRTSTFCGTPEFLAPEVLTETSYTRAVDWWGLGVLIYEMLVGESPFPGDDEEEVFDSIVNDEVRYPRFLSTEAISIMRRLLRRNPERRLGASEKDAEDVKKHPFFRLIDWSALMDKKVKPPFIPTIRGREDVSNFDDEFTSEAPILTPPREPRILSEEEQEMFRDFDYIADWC
The target is the same in experiment [8]. Conditions: at 10 µM.
In experiment [9] the target is Tyrosine-protein kinase FRK (Homo sapiens) (UniProt P42685). As to conditions: at 1 µM.
Sequence of Tyrosine-protein kinase FRK (Homo sapiens) (P42685 whole entry): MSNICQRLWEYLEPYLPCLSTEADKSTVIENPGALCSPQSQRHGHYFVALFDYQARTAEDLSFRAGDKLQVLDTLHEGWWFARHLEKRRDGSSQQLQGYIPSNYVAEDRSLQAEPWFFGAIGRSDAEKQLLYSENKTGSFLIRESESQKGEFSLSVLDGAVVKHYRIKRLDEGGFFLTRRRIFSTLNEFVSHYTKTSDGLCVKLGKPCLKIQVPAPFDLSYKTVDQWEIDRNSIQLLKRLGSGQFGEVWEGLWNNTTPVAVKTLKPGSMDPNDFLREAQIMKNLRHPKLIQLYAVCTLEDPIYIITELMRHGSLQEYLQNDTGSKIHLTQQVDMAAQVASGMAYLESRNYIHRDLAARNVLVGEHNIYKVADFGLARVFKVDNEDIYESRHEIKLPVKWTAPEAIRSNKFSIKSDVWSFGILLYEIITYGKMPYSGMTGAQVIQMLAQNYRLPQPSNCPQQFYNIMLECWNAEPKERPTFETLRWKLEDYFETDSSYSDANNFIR
The target is the same in experiment [10]. Conditions: at 10 µM.
The target in experiment [11] is T3, Phosphorylase b kinase gamma catalytic chain, liver/testis isoform (Homo sapiens) (UniProt P15735).
T3 sequence (whole entry): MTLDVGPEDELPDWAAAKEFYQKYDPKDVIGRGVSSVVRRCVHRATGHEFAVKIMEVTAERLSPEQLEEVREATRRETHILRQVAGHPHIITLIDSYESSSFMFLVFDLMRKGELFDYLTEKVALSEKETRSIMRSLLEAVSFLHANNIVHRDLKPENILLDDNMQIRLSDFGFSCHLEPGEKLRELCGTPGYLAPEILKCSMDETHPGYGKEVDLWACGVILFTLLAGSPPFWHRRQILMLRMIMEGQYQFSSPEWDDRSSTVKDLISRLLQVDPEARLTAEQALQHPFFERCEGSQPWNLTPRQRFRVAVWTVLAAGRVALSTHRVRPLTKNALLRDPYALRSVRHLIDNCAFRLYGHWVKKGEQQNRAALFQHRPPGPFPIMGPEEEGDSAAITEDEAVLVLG
As to conditions: at 1 µM.

In experiment [12] the target is T3, Phosphorylase b kinase gamma catalytic chain, liver/testis isoform (Homo sapiens). Conditions: at 10 µM.
Experiment [13] concerns the target Serine/threonine-protein kinase pim-1 (Homo sapiens) (UniProt P11309). As to conditions: at 1 µM.
Experiment [14] has the same target. As to conditions: at 10 µM.
The target of experiment [15] is Serine/threonine-protein kinase pim-2 (Homo sapiens) (UniProt Q9P1W9). As to conditions: at 1 µM.
Sequence of Serine/threonine-protein kinase pim-2 (Homo sapiens) (Q9P1W9 whole entry, looked up): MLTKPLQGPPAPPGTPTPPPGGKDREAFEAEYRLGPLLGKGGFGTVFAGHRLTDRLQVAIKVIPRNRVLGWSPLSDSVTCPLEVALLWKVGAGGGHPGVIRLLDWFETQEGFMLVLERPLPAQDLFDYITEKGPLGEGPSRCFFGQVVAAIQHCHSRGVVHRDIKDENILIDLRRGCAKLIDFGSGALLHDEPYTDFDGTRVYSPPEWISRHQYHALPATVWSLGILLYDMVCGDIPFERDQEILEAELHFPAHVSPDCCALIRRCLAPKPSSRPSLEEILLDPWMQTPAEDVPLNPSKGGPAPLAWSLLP
The target is the same in experiment [16]. Conditions: at 10 µM.
In experiment [17] the target is Serine/threonine-protein kinase pim-3 (Homo sapiens) (UniProt Q86V86). As to conditions: at 1 µM.
Experiment [18] shares this target. As to conditions: at 10 µM.
Experiment [19] has as its target Serine/threonine-protein kinase PLK1 (Homo sapiens) (UniProt P53350). Conditions: at 1 µM.
For experiment [20] the target is unchanged. As to conditions: at 10 µM.

Sequence of Serine/threonine-protein kinase PLK1 (Homo sapiens) (P53350 whole entry): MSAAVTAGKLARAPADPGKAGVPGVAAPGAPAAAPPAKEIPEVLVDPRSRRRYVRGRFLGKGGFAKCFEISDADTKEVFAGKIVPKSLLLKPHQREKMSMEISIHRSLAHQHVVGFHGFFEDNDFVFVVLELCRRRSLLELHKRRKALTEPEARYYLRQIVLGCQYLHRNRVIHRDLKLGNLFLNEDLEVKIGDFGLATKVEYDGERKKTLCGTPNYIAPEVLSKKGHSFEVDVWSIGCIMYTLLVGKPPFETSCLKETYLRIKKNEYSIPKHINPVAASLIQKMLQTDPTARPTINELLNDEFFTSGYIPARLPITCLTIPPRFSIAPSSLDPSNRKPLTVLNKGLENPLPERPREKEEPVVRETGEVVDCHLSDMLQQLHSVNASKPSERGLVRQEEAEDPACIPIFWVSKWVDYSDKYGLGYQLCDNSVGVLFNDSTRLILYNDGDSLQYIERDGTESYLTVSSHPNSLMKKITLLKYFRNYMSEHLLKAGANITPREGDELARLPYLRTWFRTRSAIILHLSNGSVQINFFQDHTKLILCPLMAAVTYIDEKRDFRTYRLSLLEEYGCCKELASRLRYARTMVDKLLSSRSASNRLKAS
Sequence of Serine/threonine-protein kinase pim-1 (Homo sapiens) (P11309 whole entry, looked up): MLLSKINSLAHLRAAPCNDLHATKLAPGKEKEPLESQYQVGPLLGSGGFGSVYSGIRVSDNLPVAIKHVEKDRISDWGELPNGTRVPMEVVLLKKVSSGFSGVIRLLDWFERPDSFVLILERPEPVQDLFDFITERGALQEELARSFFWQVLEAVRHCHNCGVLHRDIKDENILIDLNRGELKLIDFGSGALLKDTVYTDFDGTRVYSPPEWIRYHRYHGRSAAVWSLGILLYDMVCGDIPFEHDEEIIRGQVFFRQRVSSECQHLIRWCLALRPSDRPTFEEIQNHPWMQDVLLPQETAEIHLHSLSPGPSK

`O=Nc1c(-c2c(O)[nH]c3ccccc23)[nH]c2ccccc12`: the residual activity in experiment [1] was determined as 77%; in [2], 67%; in experiment [3], 79%; in experiment [4] it was 45%; in experiment [5] it was 78%; in experiment [6], 24%. Also, the residual activity came to 91% in experiment [7]; 48% in [8]; 13% in experiment [9]; 6% in experiment [10]; 25% in experiment [11]; 12% in experiment [12]. Further, the residual activity in experiment [13] worked out at 76%; in experiment [14], 47%; in [15] it was 68%; in [16], 38%; in experiment [17], 94%; in experiment [18] it was 90%. The residual activity came out at 83% in experiment [19] and 103% in experiment [20].
Take `Ic1cccc(CSc2nnc(-c3ccncc3)o2)c1`: the residual activity in [1] is 105%; in [2] it was 96%; in experiment [3] it was 88%; in [4], 49%; in experiment [5], 105%; in experiment [6], 117%. The residual activity in [7] was determined as 83%; in experiment [8] it was 70%; in experiment [9], 77%; in experiment [10], 78%; in experiment [11], 106%; in experiment [12], 84%. In addition, the residual activity was 104% in [13]; 73% in experiment [14]; 93% in [15]; 86% in experiment [16]; 78% in [17]; 84% in [18]. Also, the figures for the residual activity in experiment [19] and in experiment [20] were 72% and 74%, respectively.
On to `O=C1NC(=O)/C(=C/c2ccc3c(c2)OC(F)(F)O3)S1`, for which the residual activity in [1] is 105%; in experiment [2], 108%; in experiment [3] it was 72%; in experiment [4], 52%; in [5], 106%; in [6], 37%. The residual activity turned out to be 117% in [7]; 97% in experiment [8]; 101% in experiment [9]; 107% in experiment [10]; 85% in experiment [11]; 94% in [12]. Moreover, the residual activity in experiment [13] is 37%; in experiment [14], 5%; in experiment [15], 58%; in experiment [16], 10%; in [17], 88%; in [18], 41%. The residual activity in [19] turned out to be 101%; in experiment [20], 61%.
As for `Oc1n[nH]c2nnc(-c3c(-c4ccccc4)nn4ccccc34)cc12`, the residual activity in [1] was found to be 99%; in experiment [2], 100%; in [3], 89%; in [4], 78%; in experiment [5], 115%; in experiment [6], 112%. The residual activity came to 86% in [7]; 86% in experiment [8]; 88% in experiment [9]; 92% in [10]; 116% in [11]; 111% in [12]. For the same molecule, the residual activity in experiment [13] came to 84%; in experiment [14], 89%; in [15], 123%; in [16], 84%; in experiment [17], 85%; in [18], 84%. The figures for the residual activity in experiment [19] and in [20] were 75% and 83%, respectively.
On to `COc1cc2ncnc(Nc3ccc(Oc4ccccc4)cc3)c2cc1OC`, for which the residual activity in [1] stood at 119%; in experiment [2], 143%; in experiment [3], 76%; in [4], 110%; in experiment [5], 120%; in experiment [6] it was 118%. In addition, the residual activity is 91% in experiment [7]; 120% in [8]; 39% in [9]; 7% in [10]; 95% in experiment [11]; 123% in [12]. In addition, the residual activity stood at 81% in [13]; 132% in experiment [14]; 135% in experiment [15]; 142% in [16]; 95% in [17]; 93% in experiment [18]. Further, the residual activity in [19] amounted to 74%; in experiment [20] it was 72%.
`COc1cc2ncnc(N3CCN(C(=O)Nc4ccc(Oc5ccccc5)cc4)CC3)c2cc1OC`: the residual activity in [1] is 99%; in experiment [2] it was 110%; in experiment [3], 68%; in experiment [4], 72%; in experiment [5], 78%; in experiment [6], 79%. Further, the residual activity in [7] turned out to be 88%; in experiment [8], 112%; in experiment [9], 96%; in [10] it was 127%; in experiment [11], 103%; in [12], 122%. Moreover, the residual activity in [13] came out at 111%; in experiment [14], 122%; in experiment [15], 92%; in experiment [16], 149%; in [17] it was 91%; in experiment [18] it was 93%. Moreover, the figures for the residual activity in experiment [19] and in [20] were 63% and 61%, respectively.
Consider `CC[n+]1c(/C=C/N(C)c2ccccc2)n(-c2ccccc2)c2ccc(-c3nc4ccccc4s3)cc21`, for which the residual activity is 105% in experiment [1]; 80% in experiment [2]; 87% in [3]; 60% in experiment [4]; 104% in experiment [5]; 133% in experiment [6]. Also, the residual activity came out at 94% in experiment [7]; 77% in experiment [8]; 108% in experiment [9]; 123% in experiment [10]; 93% in [11]; 63% in experiment [12]. Moreover, the residual activity in experiment [13] was 94%; in [14] it was 85%; in [15], 101%; in experiment [16] it was 136%; in experiment [17], 105%; in [18], 107%. The results for the residual activity in experiment [19] and in [20] were 123% and 90%, respectively.
